What all share (experiment): qHTS profiling for inhibitors of Plasmodium falciparum proliferation (AID 504749); note: nearly all actives have a fitted effect of over 60% in size
Common to all, as to conditions: P. falciparum in erythrocytes, SYBR Green DNA, 72 h; series mostly up to 28.7 µM

The test system of test [1] is CP250. The method, boiled down: (§1)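 Three-day growth assay of blood-stage parasites in erythrocytes (0.3% parasitemia, 2.5% hematocrit) at 37 C, 5% CO2, quantified by SYBR Green DNA staining after overnight detergent lysis.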
Test [2] deals with CP260. Put shortly: as §1
Test [3] concerns CP265. Put shortly:
as §1

Test [4] relates to CP268. The method, boiled down: as §1
Test [5] deals with CP238. Put shortly: as §1
Test [6] deals with CP247. The method, boiled down:
as §1

In test [7] the test system is CP252. The method, boiled down: as §1
Test [8] deals with CP262. The method, boiled down: as §1
The subject of test [9] is CP266. Put shortly: as §1
In test [10] the test system is CP256. Put shortly: as §1

Inconclusive results are not listed. Activity calls are given as the source filed them. Calls come from the whole dose curve; as a rule, active = well fitted inhibition curve with a large enough effect; inconclusive = small, poorly fitted or top-dose-only effect; inactive = flat fitted curve, though single readings scatter.
Potency is the fitted concentration of half-maximal effect.

In the case of `CCCCCCCCCCCCCCCC[N+](C)(C)C`, the Potency in test [1] is 8.91 µM (active); in test [2], 5.62 µM (active); in test [3], 11.2 µM (active); in test [4], 13.5 µM (active).
With `c1ccc(C2(c3ccccc3)CC2C2=NCCN2)cc1` (stereo not given), the Potency result in test [5], in test [6], in test [1], in test [7], in test [8] and in [3] was “inactive” each time. The Potency result in [4] is “inactive”.
Turning to `CN[C@@H]1C[C@@H](c2ccc(Cl)c(Cl)c2)c2ccccc21`, the Potency entry in test [5] and in [1] was “inactive” in each case.
Consider `CN(C)[C@@H]1C(=O)C(C(N)=O)=C(O)[C@@]2(O)C(=O)C3=C(O)c4c(O)cccc4[C@@](C)(O)[C@H]3[C@H](O)[C@@H]12`, for which the Potency result in test [5], in test [6], in [1], in test [3] and in test [4] was “inactive” throughout. Besides, in test [9], the result was inactive.
Regarding `CC(=O)[O][Hg][c]1ccccc1`, the Potency in test [5] is 5.62 µM (active); in [6], 5.62 µM (active); in test [1] it was 7.08 µM (active); in [7], 8.91 µM (active); in [10] it was 8.91 µM (active); in test [2], 3.98 µM (active). In addition, the Potency is 8.91 µM (active) in test [3] and 4.78 µM (active) in test [4].
As to `CCCCCCCCCC(CC)c1ccc(S(=O)(=O)O)cc1` (stereo not given), the Potency entry in test [5], in [6], in test [1], in [7], in [10] and in test [2] was “inactive” throughout. The Potency entry in test [8], in test [3] and in test [4] was “inactive” in each case.
With `Cc1cc(O)ccc1Cl`, the Potency result in [5], in [6], in test [1], in test [7], in test [10] and in test [2] was “inactive” throughout. In addition, the Potency result in [8], in [3] and in test [4] was “inactive” each time. Moreover, the result in test [9] was inactive.
With `Cc1ccc(Cl)c(O)c1`, the Potency entry in [5], in [6], in [1], in test [7], in test [10] and in test [2] was “inactive” each time. Further, the Potency entry in [8], in test [3] and in [4] was “inactive” each time. Moreover, in [9], the compound was called inactive.
As for `O=[N+]([O-])c1ccc([As](=O)(O)O)cc1`, the Potency in test [5] is 11.2 µM (active); in [1], 7.08 µM (active); in [7], 7.08 µM (active); in test [10], 10 µM (active); in test [2], 7.08 µM (active); in [8] it was 8.49 µM (active). In addition, the Potency in test [3] was 10 µM (active); in test [4] it was 13.5 µM (active).
For the compound `C#CC1(O)CCC2C3CCC4=CC(=O)CCC4(C)C3CCC21C` (stereo not given), the Potency result in [5], in test [6], in test [1], in [7], in test [10] and in [2] was “inactive” throughout. The Potency result in test [8], in [3] and in test [4] was “inactive” throughout. The result in test [9] was inactive.
Consider `CN1C2CCC1CC(OC(=O)c1cc(Cl)cc(Cl)c1)C2` (stereo not given), for which the Potency result in [5], in [6], in [1], in test [7], in [10] and in [2] was “inactive” each time. For the same compound, the Potency entry in [8], in test [3] and in test [4] was “inactive” each time. Also, the result in test [9] was inactive.
Turning to `NC(=O)CN1CC(O)CC1=O` (stereo not given), the Potency result in test [5], in test [6], in test [1], in test [7], in test [10] and in test [2] was “inactive” throughout. Besides, the Potency entry in [8], in test [3] and in test [4] was “inactive” in each case. In addition, the compound was called inactive in test [9].
For the compound `CCCCc1ccc(C(=O)O)nc1`, the Potency result in [5], in test [6], in test [1], in [7], in test [10] and in [2] was “inactive” throughout. In addition, the Potency entry in test [8], in test [3] and in [4] was “inactive” throughout. Moreover, the result in test [9] was inactive.
In the case of `COC(=O)c1cncn1C(C)c1ccccc1` (stereo not given), the Potency entry in test [8] and in test [4] was “inactive” throughout. The compound was classed as inactive in test [9].
For the compound `O=C(O)C(Cl)Cl`, the Potency entry in [5], in [6], in test [1], in [7], in [10] and in test [2] was “inactive” in each case. In addition, the Potency entry in test [8], in test [3] and in test [4] was “inactive” throughout. The call in test [9] was inactive.
As to `COC(C)(C)CCCC(C)C/C=C/C(C)=C/C(=O)OC(C)C` (stereo not given), the Potency result in test [5] and in test [8] was “inactive” in each case. In addition, in [3], the Potency is 11.2 µM (active).
`C=CCN1CC[C@]23CCCCC2[C@H]1Cc1ccc(O)cc13` (stereo not given in full): the Potency entry in test [5], in test [6], in test [1], in test [7], in test [10] and in test [2] was “inactive” throughout. The Potency result in test [8], in test [3] and in test [4] was “inactive” each time. Further, the compound was classed as inactive in [9].
On to `C[C@]12CCC(=O)C(O)=C1CC[C@@H]1[C@H]3CCC(=O)[C@@]3(C)CC[C@@H]12`, for which the Potency result in test [5], in test [6], in [7], in [2], in test [8] and in test [4] was “inactive” throughout. Further, the compound was classed as inactive in test [9].
For the compound `CC[N+]1(CCOC(=O)C(O)(c2ccccc2)c2ccccc2)CCCCC1`, the Potency entry in test [1], in [7], in test [2], in test [8], in test [3] and in test [4] was “inactive” in each case. Further, the call in test [9] was inactive.
Regarding `CC(C)NC(C)Cc1ccc(I)cc1` (stereo not given), the Potency result in test [5], in test [6], in test [1], in [7], in test [10] and in [2] was “inactive” throughout. In addition, the Potency entry in test [8] and in test [3] was “inactive” each time. Besides, the outcome in [9] was inactive.
Consider `CC(=O)OCC1=C(C(=O)O)N2C(=O)[C@@H](N)[C@@H]2SC1`, for which the Potency entry in [2], in test [8] and in test [4] was “inactive” each time. The compound was classed as inactive in [9].
With `NC1=NC(=O)N2CC12` (stereo not given), the Potency entry in test [5], in test [1] and in test [7] was “inactive” each time. For the same compound, the Potency in test [2] was 10 µM (active). Moreover, the outcome in test [9] was inactive.
In the case of `C1CCC(NC2CCCCC2)CC1`, the Potency result in test [5], in [6], in test [1], in [7], in test [2] and in test [8] was “inactive” throughout. In addition, the Potency result in [3] and in test [4] was “inactive” each time. For the same compound, the call in [9] was inactive.
Take `O=C(O)COc1ccccc1`: the Potency result in [5], in test [6], in [1], in test [7], in test [10] and in test [2] was “inactive” each time. For the same compound, the Potency entry in [8], in test [3] and in [4] was “inactive” each time. The call in [9] was inactive.
`COC(=O)[C@@H](N)CCCN=C(N)N[N+](=O)[O-]`: the Potency entry in test [5], in [6], in test [1], in test [7], in test [10] and in [2] was “inactive” throughout. In addition, the Potency result in test [8], in test [3] and in test [4] was “inactive” throughout. Moreover, in [9], the call was inactive.
Consider `CCCN1CCC[C@H](c2cccc(O)c2)C1`, for which the Potency result in test [5], in [1], in test [7], in [10], in test [2] and in [8] was “inactive” each time. For the same compound, the Potency result in test [3] and in [4] was “inactive” in each case. The compound was called inactive in [9].

For the origin of these results see PubChem BioAssay (NCATS).
